A short description of test [1]: antimalarial activity against Dd2 strain (AID 2302;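 active = growth inhibition above 50% at the single 2 µM test dose, taken to imply half-maximal potency below 2 µM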;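 note: 0% = DMSO untreated growth and 100% = chloroquine plus artemisinin killed control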). As to conditions: P. falciparum Dd2 in RBCs, LDH growth readout, 72 h; at 2 µM; active compounds read high.
Test [2] can be described thus: human hepatoma cell viability loss – ATP luminescence, cytotoxicity control for P. falciparum antimalarial project, primary screen (AID 2303;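 active = inhibition above 50%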;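 note: 0% = DMSO wells and 100% = digitonin-killed cells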). As to conditions: HepG2 viability, 24-48 h, at 10 µM, active compounds read high.
Test [3] addresses L-lactate dehydrogenase (Plasmodium falciparum (isolate CDC / Honduras)) (UniProt Q27743). Kind of test: PfLDH activity inhibition – cell lysate, 3D7 strain, counter-screen for P. falciparum growth inhibition project (AID 2304).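 Note: 0% = vehicle and 100% = reference inhibitor.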 Conditions: P. falciparum 3D7 crude extract, LDH APAD/NBT absorbance; at 2 µM; active compounds read high. Background: Counterscreens check selectivity or assay interference.

Test [4] in a line: inhibition of 3D7 malaria parasite growth – strain 3D7 (AID 2306).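 Note: 0% = DMSO wells and 100% = chloroquine plus artemisinin control wells.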 As to conditions: P. falciparum 3D7 erythrocytic growth, LDH absorbance, 72 h; at 2 µM; active compounds read high.
Test [5] has as its target Calcium-dependent protein kinase 1 (Plasmodium falciparum (isolate 3D7)) (UniProt P62344). The test can be described thus: PfCDPK1 kinase inhibitors, biochemical, TCAMS library (AID 1159585; cut-off not given, nearly all actives have IC50 up to about 0.98 µM;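 note: inhibitors leave more ATP so luminescence rises with inhibition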). As to conditions: recombinant PfCDPK1, Kinase-Glo ATP depletion luminescence. Background: In Kinase-Glo more light means more ATP remaining.
Test [6] addresses Plasmodium falciparum protein kinase 6 (PK6, PF3D7_1337100) (UniProt Q8IDW1). Kind of test: PfPK6 kinase inhibitors, biochemical, TCAMS library (AID 1159586). Conditions: recombinant PfPK6, Kinase-Glo ATP depletion luminescence.
For test [7], the target named is Protein kinase 7 (PK7), Plasmodium falciparum 3D7 (PF3D7_0213400) (UniProt Q7YTF7). Kind of test: inhibition of Plasmodium PK7 catalytic activity – biochemical, TCAMS antimalarial set, Kinase-Glo luminescence (AID 1159587). As to conditions: recombinant PfPK7, Kinase-Glo ATP depletion luminescence.
Chain of Protein kinase 7 (PK7), Plasmodium falciparum 3D7 (PF3D7_0213400) (Q7YTF7 1-343): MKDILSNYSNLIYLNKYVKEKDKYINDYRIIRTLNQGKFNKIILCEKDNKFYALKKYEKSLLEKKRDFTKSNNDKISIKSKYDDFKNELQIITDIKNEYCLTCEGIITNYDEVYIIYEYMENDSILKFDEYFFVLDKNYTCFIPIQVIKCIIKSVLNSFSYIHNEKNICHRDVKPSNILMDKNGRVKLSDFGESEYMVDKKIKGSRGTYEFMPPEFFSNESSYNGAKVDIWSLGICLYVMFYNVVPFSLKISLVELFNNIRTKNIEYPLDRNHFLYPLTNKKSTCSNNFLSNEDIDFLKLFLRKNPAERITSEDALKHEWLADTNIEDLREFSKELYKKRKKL
Test [8] addresses Calcium-dependent protein kinase 4 (Plasmodium falciparum (isolate 3D7)) (UniProt Q8IBS5). Kind of test: PfCDPK4 kinase inhibitors, biochemical, TCAMS library (AID 1159588; cut-off not given, nearly all actives have IC50 up to about 0.91 µM). As to conditions: recombinant PfCDPK4, Kinase-Glo ATP depletion luminescence.

Unmarked numbers belong to inactive results. For some of these results: Results with a measured potency or affinity are listed apart. The source made the active and inactive calls. Unless noted, the rule behind the calls is not given here.

Chain of Calcium-dependent protein kinase 1 (Plasmodium falciparum (isolate 3D7)) (P62344 whole entry, looked up): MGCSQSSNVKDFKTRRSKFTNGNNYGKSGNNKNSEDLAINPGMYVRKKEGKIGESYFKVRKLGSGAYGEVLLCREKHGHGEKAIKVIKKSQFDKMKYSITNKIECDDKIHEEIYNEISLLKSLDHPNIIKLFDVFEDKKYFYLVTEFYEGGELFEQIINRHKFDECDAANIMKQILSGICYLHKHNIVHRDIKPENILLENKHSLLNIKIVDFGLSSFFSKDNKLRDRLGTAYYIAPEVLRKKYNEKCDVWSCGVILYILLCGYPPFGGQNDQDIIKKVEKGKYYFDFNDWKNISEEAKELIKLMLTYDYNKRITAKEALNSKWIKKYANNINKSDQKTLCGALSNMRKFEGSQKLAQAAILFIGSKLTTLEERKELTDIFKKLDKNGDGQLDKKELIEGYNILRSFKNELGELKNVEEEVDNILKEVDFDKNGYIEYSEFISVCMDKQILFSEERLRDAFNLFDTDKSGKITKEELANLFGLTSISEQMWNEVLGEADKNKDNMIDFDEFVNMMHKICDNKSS
Chain of L-lactate dehydrogenase (Plasmodium falciparum (isolate CDC / Honduras)) (Q27743 whole entry, looked up): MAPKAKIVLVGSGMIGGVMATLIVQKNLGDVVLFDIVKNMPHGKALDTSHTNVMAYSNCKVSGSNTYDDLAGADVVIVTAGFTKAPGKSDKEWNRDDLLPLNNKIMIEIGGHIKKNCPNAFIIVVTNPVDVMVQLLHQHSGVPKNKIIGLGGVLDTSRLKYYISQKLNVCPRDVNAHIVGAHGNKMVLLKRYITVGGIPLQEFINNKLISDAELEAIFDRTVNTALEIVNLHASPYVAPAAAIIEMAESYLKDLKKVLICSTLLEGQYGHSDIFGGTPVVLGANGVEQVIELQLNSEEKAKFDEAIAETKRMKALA
Chain of Plasmodium falciparum protein kinase 6 (PK6, PF3D7_1337100) (Q8IDW1 1-305): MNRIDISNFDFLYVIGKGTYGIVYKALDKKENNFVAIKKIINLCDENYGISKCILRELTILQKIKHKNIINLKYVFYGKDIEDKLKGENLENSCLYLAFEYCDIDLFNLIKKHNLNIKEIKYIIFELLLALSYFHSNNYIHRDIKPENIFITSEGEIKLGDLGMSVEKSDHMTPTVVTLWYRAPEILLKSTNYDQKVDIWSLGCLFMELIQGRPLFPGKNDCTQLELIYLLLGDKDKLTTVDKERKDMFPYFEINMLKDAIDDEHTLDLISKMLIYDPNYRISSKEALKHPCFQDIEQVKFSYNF
Chain of Calcium-dependent protein kinase 4 (Plasmodium falciparum (isolate 3D7)) (Q8IBS5 whole entry, looked up): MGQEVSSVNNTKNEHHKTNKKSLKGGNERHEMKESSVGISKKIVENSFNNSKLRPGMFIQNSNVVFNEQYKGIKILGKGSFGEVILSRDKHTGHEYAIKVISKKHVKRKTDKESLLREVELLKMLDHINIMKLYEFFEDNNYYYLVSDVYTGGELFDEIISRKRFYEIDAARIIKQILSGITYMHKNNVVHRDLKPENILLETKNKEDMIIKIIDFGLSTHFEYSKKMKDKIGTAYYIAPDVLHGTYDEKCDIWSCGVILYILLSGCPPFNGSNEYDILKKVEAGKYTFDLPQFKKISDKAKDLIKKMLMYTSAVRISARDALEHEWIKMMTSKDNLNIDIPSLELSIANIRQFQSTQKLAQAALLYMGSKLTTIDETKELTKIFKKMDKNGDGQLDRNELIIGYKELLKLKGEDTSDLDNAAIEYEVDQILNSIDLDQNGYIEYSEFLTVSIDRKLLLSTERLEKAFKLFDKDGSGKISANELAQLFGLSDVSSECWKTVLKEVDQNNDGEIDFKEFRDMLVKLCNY

With `CCCn1c(Sc2ccc(C#N)c([N+](=O)[O-])c2)nnc1-c1ccc(Cl)cc1`, the results for the growth inhibition in test [1] and in test [4] were 95% (active) and 96% (active), respectively. In addition, the inhibition was 12% in test [2] and -3% in test [3]. In addition, the outcome in test [5], in test [6], in test [7] and in test [8] was inactive.

Take `Cc1cccc2[nH]c(-c3ccc(-c4ccc(CN5CCN(c6ccncc6)CC5)cc4)s3)nc12`: the figures for the growth inhibition in test [1] and in test [4] were 98% (active) and 102% (active), respectively. In addition, the inhibition in test [2] is 85% (active); in test [3], 2%. Further, the outcome in test [5], in test [6], in test [7] and in test [8] was inactive.

As to `Cn1c(O)c(N=NC(=S)N2CCOCC2)c2ccccc21`, the growth inhibition is 54% (active) in test [1] and 95% (active) in test [4]. Also, the results for the inhibition in test [2] and in test [3] were 57% (active) and 6%, respectively. Also, the outcome in test [5], in test [6], in test [7] and in test [8] was inactive.

Take `Cc1cccc(CNc2nc(C)cc(N[C@@H](CC(C)C)C(=O)NCCOc3ccccc3)n2)c1`: the growth inhibition was 35% in test [1] and 93% (active) in test [4]. In addition, the inhibition was 15% in test [2] and -1% in test [3]. Also, the outcome in test [5], in test [6], in test [7] and in test [8] was inactive.

For `COc1ccc(-n2c(=O)c3c(n4c(SC(C)C)nnc24)-c2ccccc2CC32CCCCC2)cc1`, the growth inhibition in test [1] is 15%; in test [4], 99% (active). For the same molecule, the inhibition was -3% in test [2] and -1% in test [3]. Moreover, the result in test [5], in test [6], in test [7] and in test [8] was inactive.

As to `CCCc1cc(Cc2cnc(N)nc2N)ccc1OCCCCCC(=O)O`, the growth inhibition was -2% in test [1] and 97% (active) in test [4]. For the same molecule, the inhibition in test [2] is 3%; in test [3], 1%. The result in test [5], in test [6], in test [7] and in test [8] was inactive.

Regarding `CCC(CC)CN1C(=O)C(c2ccccc2)(c2ccccc2)N=C1N`, the growth inhibition in test [1] was 81% (active); in test [4] it was 97% (active). In addition, the inhibition in test [2] was 14%; in test [3] it was -3%. Further, the outcome in test [5], in test [6], in test [7] and in test [8] was inactive.

`COc1cc(C=CC(=O)N2CCC3(CC2)CC(=O)c2ccccc2O3)cc(OC)c1OC`: the results for the growth inhibition in test [1] and in test [4] were 66% (active) and 88% (active), respectively. For the same molecule, the inhibition in test [2] is 7%; in test [3], -1%. Further, the result in test [5], in test [6], in test [7] and in test [8] was inactive.

As for `S=C(NN=Cc1ccccn1)Nc1ccc(Cl)c(Cl)c1`, the growth inhibition in test [1] was 85% (active); in test [4] it was 98% (active). Further, the inhibition in test [2] was 40%; in test [3] it was 5%. In addition, the outcome in test [5], in test [6], in test [7] and in test [8] was inactive.

On to `O=c1[nH]ccc2nc(N[C@@H]3CCNC3)nc(Nc3cccc(S(=O)(=O)N4CCOCC4)c3)c12`, for which the growth inhibition is 98% (active) in test [1] and 90% (active) in test [4]. For the same molecule, the inhibition in test [2] is 0%; in test [3], 4%. Further, the result in test [5], in test [6], in test [7] and in test [8] was inactive.

Consider `COc1ccc(-c2cccc(NC(=O)c3cccc(F)c3)c2)cc1CN1CCCN(C)CC1`, for which the growth inhibition was 78% (active) in test [1] and 101% (active) in test [4]. Also, the inhibition in test [2] was 42%; in test [3] it was 0%. In addition, the result in test [5], in test [6], in test [7] and in test [8] was inactive.

With `COc1ccccc1C1CC(c2ccc(C)cc2)=NN1C(=O)c1ccccc1` (stereo not given), the growth inhibition was 45% in test [1] and 98% (active) in test [4]. Further, the inhibition in test [2] was 37%; in test [3], -5%. Besides, the outcome in test [5], in test [6], in test [7] and in test [8] was inactive.

For the molecule `N#Cc1ccc(-c2ccc(C(=O)NCCCCN3CCC(c4cc(Br)c5c(c4O)CCCC5)CC3)cc2)cc1`, the growth inhibition is 50% (active) in test [1] and 101% (active) in test [4]. Besides, the figures for the inhibition in test [2] and in test [3] were 93% (active) and 7%, respectively. Moreover, the outcome in test [5], in test [6], in test [7] and in test [8] was inactive.

Take `COc1ccc(CCNCCCCCCNCCc2ccc(Cl)c(Cl)c2)cc1OC`: the results for the growth inhibition in test [1] and in test [4] were 10% and 101% (active), respectively. Also, the figures for the inhibition in test [2] and in test [3] were 59% (active) and -1%, respectively. For the same molecule, the outcome in test [5], in test [6], in test [7] and in test [8] was inactive.

As to `Cc1ccccc1C1CCN(c2ccc(C(=O)NC3CC3)cn2)CC1`, the growth inhibition in test [1] and in test [4] was 95% (active) each time. Also, the inhibition in test [2] is 17%; in test [3], -2%. Moreover, the result in test [5], in test [6], in test [7] and in test [8] was inactive.

For the molecule `c1cc(CN2CCN(c3ccncc3)CC2)cc(-c2ccc(-c3nc4ccccc4[nH]3)s2)c1`, the growth inhibition was 100% (active) in test [1] and 102% (active) in test [4]. Also, the inhibition was 59% (active) in test [2] and -2% in test [3]. For the same molecule, the outcome in test [5], in test [6], in test [7] and in test [8] was inactive.

On to `COc1ccc(C2C(C(=O)Nc3ccc(C)c(F)c3)c3cc(OC)c(OC)cc3C(=O)N2C)cc1` (stereo not given), for which the figures for the growth inhibition in test [1] and in test [4] were 26% and 81% (active), respectively. The inhibition was 6% in test [2] and -2% in test [3]. For the same molecule, the outcome in test [5], in test [6], in test [7] and in test [8] was inactive.

Turning to `COC(=O)c1ccc2nc(-c3ccc(C(=O)NCc4ccc(Cl)c(Cl)c4)cc3)[nH]c2c1`, the values for the growth inhibition in test [1] and in test [4] were 3% and 95% (active), respectively. In addition, the results for the inhibition in test [2] and in test [3] were 1% and -2%, respectively. Besides, the result in test [5], in test [6], in test [7] and in test [8] was inactive.

Regarding `CC(=O)c1ccc(O)c(CC(O)CO)c1` (stereo not given), the growth inhibition in test [1] was -1%; in test [4], 100% (active). The inhibition is 3% in test [2] and 4% in test [3]. The outcome in test [5], in test [6], in test [7] and in test [8] was inactive.

With `COc1ccc2c(NN=Cc3cccc(C)n3)ccnc2c1`, the figures for the growth inhibition in test [1] and in test [4] were 51% (active) and 96% (active), respectively. The inhibition in test [2] is -12%; in test [3], 3%. In addition, the outcome in test [5], in test [6], in test [7] and in test [8] was inactive.

For orientation: inhibition means the relative decrease from the control value, in per cent.

For the origin of these results see PubChem BioAssay.
